Experimental findings from PubChem BioAssay (NCI) are described below.

The panel holds about 83,000 compounds, 20% with a hit somewhere; the sample as a whole holds those more often.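 Values shown are percent growth following 48 h exposure of cells in 96-well plates to a single concentration of compound; below 10 was considered active.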 Values without a mark were called inactive. Activity calls are given as the source filed them.

Common to all, as to experiment: NCI-60 one-dose screen, 48 h (100 = growth as untreated, 0 = no growth, -100 = all killed)
Settings in all cases: 10 µM

Assay [1] relates to SR leukemia.
Assay [2] relates to RPMI-8226 leukemia.
For assay [3], the system named is OVCAR-8 ovarian.
Assay [4] concerns OVCAR-5 ovarian.
For assay [5], the system named is IGROV1 ovarian.
Assay [6] relates to OVCAR-3 ovarian.
Assay [7] deals with HS 578T breast.
In assay [8] the test system is NCI/ADR-RES ovarian.
Assay [9] relates to OVCAR-4 ovarian.
The test system of assay [10] is SK-OV-3 ovarian.

For `Cc1ccc(Cl)cc1Nc1nc(C(F)(F)F)ccc1C(=O)N/N=C/c1c(Cl)cccc1Cl`, the growth was 123% in assay [1]; -51.2% (active) in assay [2]; 10.6% in [3]; 24.2% in [4]; -8.67% (active) in assay [5]; -28.5% (active) in [6]. Moreover, the values for the growth in [7] and in assay [8] were -10.1% (active) and 5.19% (active), respectively.

With `CC(C)(C)CC(C)(C)c1ccc(O)c(Cc2ccc(Cl)cc2Cl)c1`, the growth is -57.5% (active) in assay [1]; -10.7% (active) in assay [2]; -43.4% (active) in assay [3]; -86.5% (active) in [9]; -86.6% (active) in [10]; -82.8% (active) in assay [5]. The values for the growth in [6], in [7] and in assay [8] were -93.7% (active), -23% (active) and -81.1% (active), respectively.

As to `CC(C)CCN(CCCNc1c2c(nc3cc(Cl)ccc13)CCCC2)CCC(C)C`, the growth in [1] was 7.94% (active); in assay [2], 39.5%; in assay [3] it was 79.4%; in [10], 93.2%; in [5], 50.2%; in assay [6], 81.6%. Besides, the growth in assay [7] is 76.1%; in assay [8] it was 74.3%.

`Cc1nc2cc(-n3c(-c4ccc(F)cc4)nc4ccccc4c3=O)ccc2n1Cc1ccccc1`: the growth in assay [1] was -7.66% (active); in [2] it was 37.5%; in [3], 13%; in assay [4], 65.2%; in [10], 58.8%; in assay [6], -18.7% (active). Further, the growth is 5.86% (active) in [7] and 6.09% (active) in [8].

As to `COc1c(C)c(C)c(OC)c2c1[nH]c(=O)c1c3cccnc3cn21`, the growth in [1] is 94.8%; in [2], 108%; in assay [3], 111%; in [4], 122%; in [10] it was 103%; in assay [6], 104%. Besides, the growth in assay [7] was 99.5%; in assay [8] it was 110%.

In the case of `CC(=O)CS(C)(=O)=O`, the growth was 94.8% in assay [1]; 105% in assay [2]; 105% in assay [3]; 102% in assay [4]; 104% in assay [10]; 108% in assay [5]. The growth in [6] is 111%; in [7] it was 107%; in [8], 109%.

As for `CCN1CCOC1C(C)C` (configuration not stated), the growth was 81.7% in assay [1]; 108% in [3]; 99.2% in [4]; 113% in [9]; 100% in assay [10]; 108% in [5]. In addition, the values for the growth in [6], in [7] and in assay [8] were 111%, 109% and 102%, respectively.

For the compound `CS(=O)(=O)Nc1ccc([N+](=O)[O-])cc1Oc1ccccc1`, the growth in [1] was 87%; in assay [2], 83.2%; in assay [3], 92.1%; in assay [9], 97%; in assay [10], 97.3%; in [5], 106%. Moreover, the growth in assay [6] is 95.4%; in [7], 98.2%; in assay [8], 96.8%.

In the case of `O=c1ccc2nc(-c3ccccc3)nn(-c3ccccc3)c-2c1`, the growth is -20.2% (active) in [1]; -8.63% (active) in [2]; -2.36% (active) in assay [3]; 102% in assay [4]; 59.1% in [10]; -98.1% (active) in [6]. The growth was 75.9% in [7] and 96.2% in assay [8].

On to `CCN(CC)CC(O)CNc1ccnc2cc(Cl)c(Cl)cc12` (configuration not stated), for which the growth was 28.4% in assay [1]; 90.3% in assay [2]; 84.3% in assay [3]; 85.9% in assay [9]; 106% in assay [10]; 91.1% in [5]. Further, the growth in [6] is 92.5%; in assay [7] it was 103%; in assay [8], 87.1%.

`S=C(Cc1ccc(-c2ccccc2)cc1)N1CCOCC1`: the growth in assay [1] was 101%; in [2] it was 96.5%; in [3], 102%; in assay [9], 101%; in [10], 102%; in assay [5], 113%. Also, the growth in assay [6] was 104%; in [7], 97.8%; in [8], 103%.

As for `CC(=O)c1c(O)cc2c3c1OC(C)(C)C1CCC(C)(CC31)O2` (configuration not stated), the growth is 86.7% in [1]; 86.3% in assay [3]; 97.7% in assay [4]; 89.6% in assay [9]; 97.6% in assay [10]; 96.2% in [5]. Moreover, the growth in assay [6] is 93.8%; in assay [7], 115%; in assay [8], 89.6%.

As to `CCCCCN(CCCCC)C(C)C(O)c1ccc2cc(Cl)c3ccccc3c2c1` (configuration not stated), the growth in assay [1] is 84.7%; in assay [2], 84.1%; in [3], 99.9%; in [9], 105%; in assay [10] it was 88.8%; in assay [5] it was 98.3%. The growth was 97.4% in [6], 89.4% in [7] and 98.9% in [8].

Take `CCCn1c(=O)c2c(nc(-c3cccc(OCCCCl)c3)n2C)n(CCC)c1=O`: the growth in assay [1] is 59.6%; in assay [2] it was 83.9%; in assay [3], 33.9%; in assay [4], 73.1%; in assay [5], 30.2%; in assay [6] it was 21.7%. In addition, the growth was 31.4% in assay [7] and 35.9% in [8].

As to `CCCc1c(CC)c(=N)c2ccccc2n1C`, the growth in [1] is -27.5% (active); in assay [2], -17% (active); in [3] it was 76.1%; in assay [4], 100%; in assay [10] it was 91.3%; in [5], 82.8%. The growth in assay [6] was 85%; in [7], 76.5%; in assay [8] it was 78.6%.

Consider `CC1(C)CCc2cc(-c3ccn(S(=O)(=O)c4ccc(Cl)cc4)n3)ccc2O1`, for which the growth is 45.5% in [1]; 52.1% in assay [2]; 86.6% in [3]; 101% in [4]; 91.3% in assay [10]; 84% in [6]. Also, the growth in assay [7] is 99.5%; in assay [8] it was 69.3%.
